Out of some 69,000 compounds screened, about 8,600 (12%) showed an effect of 50% or more. For the sample, strong results were picked, then their nearest neighbours and some compounds at random.

This assay relates to Plasmodium berghei. Kind of assay: Screen against P. berghei liver stage (PbLuc), transformed with Luciferase, at 10uM. Format: functional, HepG2. To be noted: tested at 10 uM.
For the compound `CCC(=O)N1CC[C@@H]2[C@H](CC1)N(Cc1cccc(C)n1)CCS2(=O)=O`, the INHIBITION is 2.4%.
Consider `CCn1nc(CC(C)C)cc1C(=O)N1C[C@H](O)[C@@H](N2CCCCC2)C1`, for which the INHIBITION is on record as 29.7%.
For the compound `COc1ccc(Oc2cc(CN)ccn2)cc1`, the INHIBITION was 62.4%.
As for `O=C(c1ccco1)N1CCO[C@@H]2CN(Cc3nccs3)CC[C@@H]2C1`, the INHIBITION stood at -5.89%.
Consider `COCCN1C(=O)[C@@H]2CC[C@H]1CN(C(=O)Cc1ccc(O)c(Cl)c1)C2`, for which the INHIBITION is reported as -82.7%.
With `O=C(C1CN(CC2CC2)CC12CCOCC2)N1CCOCC1` (stereo unspecified), the INHIBITION worked out at -7.24%.
As to `CC(c1ccccn1)N(C)Cc1ccc(-n2cncn2)cc1` (stereo unspecified), the INHIBITION was 28.5%.
Regarding `CN(C(=O)C1CCCC1)C(c1cccc(F)c1)c1ccccn1` (stereo unspecified), the INHIBITION was found to be 5.7%.
With `Cc1nc(NC(=O)CNC(=O)c2c(F)cccc2Cl)n[nH]1` the figure was -8.69%; with `Fc1ccc(N2CCOC3(COCCN(c4ncccn4)C3)C2)cc1` (stereo unspecified), 61.1%; with `CC(=O)N1CCC2(CC1)COC(COCc1ccccn1)C2` (stereo unspecified), 14.6%.
`CCOc1ccc(NC(C)=O)cc1S(=O)(=O)Nc1nnc(C)s1`: the INHIBITION came out at 21.8%.
With `CN1CCC(Oc2ccc(-n3ccnc3-c3nccn3C)cc2)CC1` the figure was 13%; with `COCCN1CC[C@]2(CN(C(=O)c3ccc[nH]3)C[C@H]2C)C1=O`, 61.3%; with `Cc1ccc(NC(=O)C(C)n2ccc(C(F)(F)F)n2)nc1` (stereo unspecified), 20.9%.
As for `CC(C)N1[C@@H](C(=O)NCC2CC2)C[C@@H]2CN(Cc3ccco3)C[C@@H]21`, the INHIBITION is listed as -11%.
In the case of `O=C(CCc1ccncc1)N1CCCC(N2CCNC2=O)C1` (stereo unspecified) it was 37.9%; in that of `CCOc1cc(C(=O)N2CCN(CC)CC2)cc2occc12`, 9.32%; in that of `CCc1cc(NC(=O)C2CCCN(C(=O)NCC(C)C)C2)[nH]n1` (stereo unspecified), 19.3%.
With `C=C(Cl)CN(C)C1CCN(CCc2ccccn2)CC1`, the INHIBITION is 35.9%.
Regarding `CCO[C@H]1C[C@@H](O)C12CCN(S(=O)(=O)c1ccccc1OC)CC2`, the INHIBITION is on record as 46.4%.
`Cc1nccn1-c1ccc(C(C)NCc2ncc[nH]2)cc1` (stereo unspecified): the INHIBITION turned out to be 50%.
With `O=C(c1ccoc1)N1CCOC2(COCCN(c3ncccn3)C2)C1` (stereo unspecified), the INHIBITION was found to be 46.6%.
Consider `CCOC(=O)CSc1nnc([C@@H](N)CC(C)C)o1`, for which the INHIBITION stood at 12.3%.
On to `CC(C)(C)C(=O)CN1CCc2ccccc2NCCC1=O`, for which the INHIBITION amounted to 15.4%.
On to `CCNC(=O)[C@@H]1C[C@H](N)CN1c1cc(C(F)(F)F)nc(N2CCCC2)n1`, for which the INHIBITION came out at -122%.
As to `CCc1ncc(CN(CCc2ccccc2)Cc2cccs2)cn1`, the INHIBITION is 45.1%.
Consider `CN1CC(C(=O)NCCOc2ccc3c(c2)OCO3)CC1=O` (stereo unspecified), for which the INHIBITION is listed as 16.9%.
Take `Cc1ccc(-n2ncc(C(=O)NCC3CCS(=O)(=O)C3)c2C)cc1` (stereo unspecified): the INHIBITION worked out at -24.2%.
In the case of `CN(Cc1ccco1)[C@@H]1CN(CC2CCOCC2)[C@@H]2CCCO[C@H]12` it was 33.4%; in that of `O=C(Nc1cnn(CCN2CCOCC2)c1)c1ccccc1O`, 55.9%.

Values taken from ChEMBL document CHEMBL4513216, “Probing the Open Global Health Chemical Diversity Library for Multistage-Active Starting Points for Next-Generation Antimalarials” (ACS Infect Dis, 2020).
